Sm TGR inh: S. mansoni TGR enzyme inhibition; Q962Y6; purified TGR, DTNB reduction, TNB absorbance 405 nm; Potency, µM (doses to about 114 µM), inactives show at the highest dose activity change, negative = inhibition, usual class: inhibitors; hit rate 3% among 360,000; AID 485364; further: on the % scale 0 is the no-effect control and ±100 the full control effect; nearly all actives have a fitted effect of over 60% in size
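Kinetic colorimetric format: TGR-catalysed, NADPH-driven DTNB reduction monitored via TNB absorbance. Enzyme dispensed at 20 nM; compound exposure 15 min at room temperature before reaction start.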
SARS PLpro yeast: blocks SARS-CoV papain-like protease in a yeast assay | AID 485353 | S. cerevisiae expressing SARS-CoV PLpro, growth rescue | hit rate 0.19% among 330,000 | Potency, µM (titrated, usually from 32.9 µM), inactives show at the highest dose activity, positive = growth rescue, actives largely listed as activators; calls by dose curve; further: 0% is about no effect; nearly all actives have a fitted effect of over 55% in size
Pf growth 48h: inhibits P. falciparum growth in the first generation, 48 h; hit rate 5.9% among 310,000; Potency, µM (series often up to 28.7 µM), for inactives: top-dose activity change, negative = inhibition, hits mostly inhibitors; P. falciparum luciferase growth in erythrocytes, 48 h; further: on the % scale 0 is the no-effect control and ±100 the full control effect
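Cell-based growth assay: transgenic P. falciparum expressing firefly luciferase, cultured in red cells within RPMI 1640 containing 0.5% w/v Albumax, 24 mM bicarbonate and gentamycin. A drop in luciferase activity indicates inhibition.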
AmpC inh detg: blocks E. coli AmpC beta-lactamase in detergent assay | hit rate 0.041% among 370,000 | P00811 | Potency, µM (titrated, usually from 114 µM), for inactives: at the highest dose activity change, negative = inhibition, usual class: inhibitors | AmpC hydrolysis of nitrocefin, absorbance 480 nm, 0.01% Triton | AID 485294;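 further: 0% = no-compound wells and -100% = no-enzyme wells; nearly all actives have a fitted effect of over 25% in size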
Target sequence (P00811 whole entry, looked up): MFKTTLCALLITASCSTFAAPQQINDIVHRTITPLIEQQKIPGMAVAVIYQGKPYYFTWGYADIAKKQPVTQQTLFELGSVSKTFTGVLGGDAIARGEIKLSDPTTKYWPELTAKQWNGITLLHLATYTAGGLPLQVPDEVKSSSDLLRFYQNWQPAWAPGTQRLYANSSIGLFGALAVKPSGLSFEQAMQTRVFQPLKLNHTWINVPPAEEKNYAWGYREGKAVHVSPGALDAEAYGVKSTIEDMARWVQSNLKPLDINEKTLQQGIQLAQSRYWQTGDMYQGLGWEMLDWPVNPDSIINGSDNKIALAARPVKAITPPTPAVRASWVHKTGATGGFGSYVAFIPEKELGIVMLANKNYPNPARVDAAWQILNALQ
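AmpC (5.3 nM in the dispensed reagent) in 20 mM phosphate pH 7.0 with 0.01% (detergent screen) or 0.0001% Triton X-100 was preincubated with compounds for 15 min at room temperature. Nitrocefin was then added from an 800 uM solution, and hydrolysis was followed at 480 nm.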
Pf growth 96h: P. falciparum growth inhibition at 96 hour, primary screen for plastid delayed-death inhibitors; Potency, µM (titrated, usually from 28.7 µM), without a hit: at the top dose activity change, negative = inhibition, actives largely listed as inhibitors; AID 504834; hit rate 6.9% among 320,000; P. falciparum luciferase reporter growth, 96 h; further: on the % scale 0 is the no-effect control and ±100 the full control effect
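Infected RBCs, 2% Hct / 0.05% parasitemia final; luciferase-reporter P. falciparum; cpd 96 h, 37 C, 5% CO2; luciferase detection reagent; luminescence.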
AmpC inh no detg: blocks E. coli AmpC beta-lactamase in detergent-free assay; AmpC nitrocefin hydrolysis, absorbance 480 nm, 0.0001% Triton; hit rate 0.52% among 330,000; P00811; Potency, µM (series often up to 57.1 µM), for the others: at the top dose activity change, negative = inhibition, most hits filed as inhibitors; AID 485341;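 further: plate controls were no compound for no effect and no enzyme for full effect; nearly all actives have a fitted effect of over 20% in size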
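20 mM phosphate pH 7.0 + 0.01% (detergent screen) or 0.0001% Triton X-100; 5.3 nM AmpC reagent; cpd preinc 15 min RT; nitrocefin (800 uM stock) to start; A480 q20 s × 4 min; Activity was normalised to no-enzyme and no-compound control wells.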
An asterisk follows results filed as active; ? = inconclusive; . = no result shown; [ ] = remark or other dose. An excerpt weighted towards active compounds, which were near 12% of everything screened. Unless noted, the call rests on the fitted dose curve; in most records, active means well fitted curve in the direction sought with a large enough effect; inconclusive means small, poorly fitted or top-dose-only effect, or another doubt; inactive means no such curve, though single readings can be large; an effect the other way counts as inactive or inconclusive. Potency means the concentration at half of the fitted maximal effect.

SMILES	Sm TGR inh	SARS PLpro yeast	Pf growth 48h	AmpC inh detg	Pf growth 96h	AmpC inh no detg
CC1Oc2ccccc2C=C1/C=N\NC(=O)c1cccnc1 (stereo not given)	-2.2%	-0.7%	0.0%	2.8%	3.4%	-10.6%
O=C(NCC1CCN(c2ccc(S(=O)(=O)N3CCOCC3)cc2)CC1)Nc1ccccc1	-16.2%	4.1%	?	-7.0%	?	-6.8%
Cc1cc(C(=O)NC2CCCc3c2cnn3-c2ccc(C)c(C)c2)no1 (stereo not given)	6.2%	-4.1%	-19.4%	0.7%	-8.0%	47.4%
Cc1cccc(C(=O)NNC(=O)c2ccc(NC(=O)C(C)(C)C)cc2)c1	3.7%	1.9%	34.0%	-3.3%	-31.8%	-24.6%
CCN(CC)C(=O)C(C)N(C#N)c1nc(Cl)nc(N(C)C)n1 (stereo not given)	0.2%	-0.4%	-16.1%	6.9%	25.3%	-2.5%
CCN(CC)c1ccc2cc(C(N)=O)c(=O)oc2c1	-7.9%	-1.5%	108.9%	-6.2%	10.4µM*	-9.6%
O=C(c1ccccc1)[C@@H]1[C@@H]2C(=O)N(c3ccc(F)cc3)C(=O)[C@@H]2C2CCCN21 (stereo not given in full)	?	-2.6%	-5.8%	-5.8%	-7.6%	-16.0%
O=C(NCc1ccccn1)Nc1ccccc1	20.0%	0.2%	103.1%	1.9%	-17.4%	-18.3%
CCOc1c(Cl)cc(CNc2nnnn2C)cc1OC	-22.2%	-6.4%	5.86µM*	2.5%	0.3%	1.1%
Cc1ccc(S(=O)(=O)N2CCCC2CNC(=O)c2ccc3c(c2)OCO3)cc1 (stereo not given)	-6.9%	-3.5%	?	0.1%	14.7µM*	-24.7%
O=C1C(Cl)=C(N2CCCCC2)C(=O)C(Cl)=C1c1cnc(N2CCCCC2)s1	0.251µM*	-6.2%	10.4µM*	-6.7%	-6.4%	-51.8%
Cc1nn(CC(=O)Nc2ccc3c(c2)OCCO3)c(C)c1[N+](=O)[O-]	.	-0.6%	.	.	.	-21.6%
Cc1cccc(C)c1NC(=O)CCCCCC1NC(=O)NC1C (stereo not given)	25.1µM*	0.2%	15.8%	-5.8%	34.2%	-15.4%
Cc1ccc(OCc2cc(C(=O)N3CCCCCCC3)no2)cc1C	-3.5%	-7.4%	14.4%	0.2%	1.65µM*	27.3%
O=C(Nc1cccc(-n2cccn2)c1)C1CCCN(Cc2ccc(C#CCCO)cc2)C1 (stereo not given)	-20.4%	-2.2%	10.4µM*	-1.2%	35.9%	49.2%
CCN(CC)S(=O)(=O)c1ccc2oc(C(=O)NCC3COc4ccccc4O3)c(C)c2c1 (stereo not given)	-0.1%	-4.0%	10.4µM*	-3.7%	?	-18.3%
Cc1ccc(NC(=O)CSc2nnc(Cc3ccccc3)o2)cc1	-1.1%	2.0%	96.6%	-3.5%	11.7µM*	98.8%
COCCNC(=O)CSc1cc(=O)n(C)c2cc(Cl)ccc12	1.7%	0.6%	32.3%	-6.3%	?	-10.4%
CCOC(=O)c1ccccc1NC(=O)N(Cc1ccco1)C1CCN(C(C)=O)CC1	1.7%	.	.	-0.1%	.	.
CCN(CC)S(=O)(=O)c1ccc2oc(C(=O)NCc3ccc(F)cc3)c(C)c2c1	-8.2%	-1.9%	8.28µM*	-17.6%	.	-14.2%
CCOC(=O)c1[nH]c(C)c(CCC(=O)O)c1C	-4.1%	11.6%	15.5%	2.1%	-28.3%	-3.0%
CCOC(=O)c1c(CN(CC)CC)n(C)c2cc(Br)c(O)cc12	-27.6%	1.9%	?	-4.0%	?	2.8%
Cc1ccc(S(=O)(=O)N(C)C[C@H]2Oc3ccc(NC(=O)Nc4c(C)noc4C)cc3CC(=O)N([C@@H](C)CO)C[C@@H]2C)cc1	.	-6.3%	.	.	.	213.1%
CCC(C)NC(=O)CN(c1ccc(OC)cc1)S(=O)(=O)c1ccc(NC(C)=O)cc1 (stereo not given)	6.3%	4.7%	?	-14.8%	6.57µM*	-0.7%
CC(=O)c1cccc(NC(=O)CSc2nnc3ccc(-c4ccc(Br)cc4)nn23)c1	4.3%	.	.	-4.3%	.	.
SMILES	Sm TGR inh	SARS PLpro yeast	Pf growth 48h	AmpC inh detg	Pf growth 96h	AmpC inh no detg
Cc1ccc(CC(=O)O/N=C(\N)Cc2ccc([N+](=O)[O-])cc2)cc1	0.1%	-32.1%	4.3%	?	-19.0%	-34.0%
CCc1nnc(NS(=O)(=O)c2ccc(Nc3ccc4nonc4c3[N+](=O)[O-])cc2)s1	-16.7%[57.1 µM]	19.4%	0.8%	-4.2%	?	-17.6%
CCn1c(SCC(=O)c2c(N)n(C3CC3)c(=O)[nH]c2=O)nnc1-c1ccccc1OC	-5.5%	-1.2%	?	-4.8%	8.28µM*	-11.7%
CCNC(=O)C(C)Sc1ccc(Cl)cc1 (stereo not given)	0.8%	0.8%	?	-6.6%	.	-9.5%
CC12CCC(=O)N1C(C(=O)Nc1cccc(S(=O)(=O)N3CCCCC3)c1)CS2 (stereo not given)	2.1%	-11.7%	-16.2%	-5.9%	?	-17.7%
COc1cc2c(cc1OC)n(CC(=O)c1cccc(Cl)c1)c(=O)n1nc(CCn3nc(C)cc3C)nc21	0.2%	.	.	-6.5%	.	.
CC(=O)Nc1cccc(C(=O)OCc2csc(CC(=O)Nc3ccccc3C)n2)c1	-13.6%	0.7%	9.28µM*	?	?	-11.3%
Cc1nc(SCC(=O)c2ccccc2)c(C#N)c(-c2ccco2)c1C(=O)NCc1ccco1	?	?	9.28µM*	-2.9%	?	-21.0%
C=C(NCc1ccccc1)c1ccccc1O	.	.	-8.6%	.	-13.9%	.
O=C(NCc1ccco1)c1cccc(S(=O)(=O)N2CCCCC2)c1	25.1µM*	-14.8%	?	-9.6%	.	-24.5%
Cc1ccc(C(=O)N/N=C/C2=Cc3ccccc3OC2C)cc1 (stereo not given)	5.6%	-69.9%	?	2.5%	?	-35.7%
O=S(=O)(Nc1ccc(O)c(CN2CCCCC2)c1)c1ccccc1	-6.0%	5.4%	?	?	0.586µM*	75.1%
CC(C)N=c1cc2n(-c3ccc(Cl)cc3)c3ccccc3nc-2cc1Nc1ccc(Cl)cc1	.	.	2.87µM*	.	?	.
COc1ccc2c(c1)Cc1sc(NC(=O)c3ccccc3)nc1-2	-21.7%	-11.5%	.	-9.5%	2.94µM*	-4.5%
CCOc1ccc(N(CC(=O)N2CCN(Cc3ccccc3)CC2)S(C)(=O)=O)cc1	-5.2%	5.0%	-4.8%	1.2%	10.0%	107.5%

Bioassay records: PubChem, National Center for Advancing Translational Sciences (NCATS)
